Our source for the growth values is PubChem BioAssay (NCI).

Experiment in all cases: NCI-60 one-dose screen, 48 h (100 = growth as untreated, 0 = no growth, -100 = all killed)
Holding throughout (details): 10 µM unless noted

For test [1], the system named is HCT-15 colon.
For test [2], the system named is HT29 colon.
The subject of test [3] is SNB-75 CNS.
Test [4] deals with SNB-19 CNS.
The test system of test [5] is U251 CNS.
Test [6] concerns PC-3 prostate.
Test [7] has as its system SK-MEL-5 melanoma.
In test [8] the test system is UACC-62 melanoma.
In test [9] the test system is LOX IMVI melanoma.
Test [10] concerns SK-MEL-28 melanoma.

About 83,000 compounds went through this panel and 20% of them were active in at least one assay; those are over-represented in the sample as a whole.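 Treatment: one concentration, 48 hours, 96-well format. Scoring: percent growth, with anything below 10 considered active.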 Unmarked numbers belong to inactive results. Activity calls are given as the source filed them.

`Cc1ccc(Nc2cccc3ccccc23)cc1`: the growth in test [1] was 79.1%; in [2], 83.9%; in test [3], 79.7%; in test [4] it was 90.3%; in test [5] it was 90.8%; in test [6], 73.9%. Also, the growth in test [7] was 96.1%; in [8], 85.4%; in test [9] it was 79.9%; in test [10], 98.5%.
In the case of `OC(CCCCCCCCC(O)CN1CCc2ccccc2C1)CN1CCc2ccccc2C1` (stereo not given), the growth in [1] was 95.1%; in test [2], 114%; in test [3], 95.4%; in test [4], 105%; in test [5], 101%; in test [6], 98.9%. Also, the growth is 95.2% in test [7], 101% in test [8], 96.4% in [9] and 108% in test [10].
Take `Clc1ccc(-c2cnc3nonc3n2)s1`: the growth was 54.4% in test [1]; 83% in test [2]; 102% in [3]; 91.4% in [4]; 87.9% in test [5]; 51.8% in test [6]. Further, the growth is 24.5% in test [7], 54.9% in test [8], 36.5% in test [9] and 94.4% in test [10].
In the case of `O=C1C=CN2C(=O)CC=CC2[C@@H]1O` (stereo not given in full), the growth was 138% in test [1]; 110% in test [2]; 94.1% in test [3]; 130% in [4]; 120% in test [5]; 94.9% in test [6]. Besides, the growth in test [7] was 109%; in test [8], 115%; in [9] it was 100%; in test [10] it was 110%.
Turning to `COc1ccc(C2NC(=O)c3cc4c(cc3N2)OCO4)cc1` (stereo not given), the growth in test [1] was 12.5%; in test [2], 5.16% (active); in test [3], 5.9% (active); in [4] it was 34%; in test [5] it was 17.2%; in [6], 27.9%. The growth is 11.9% in [7], 25.3% in [8], 39.9% in test [9] and 39.8% in [10].
Take `Oc1ccccc1-c1nnc(COc2ccc(Cl)cc2Cl)o1`: the growth is 27.4% in test [1]; 60.3% in test [2]; 86.6% in [3]; 53.5% in test [4]; 41.5% in test [5]; 47.8% in [6]. For the same compound, the growth in test [7] is 32.3%; in test [8], 25.1%; in test [9], 25.5%; in [10], 68.9%.
Take `COc1cc(OC)c2sc(-c3ccc(-n4cncc4-c4ccc(OC)c(N)c4)cc3)nc2c1`: the growth in test [1] was 73.9%; in [2], 74.3%; in test [3], 81.8%; in test [4], 80.1%; in [5], 67.2%; in [6], 50.4%. Besides, the growth is 53.1% in test [7], 85.6% in [8], 90.2% in test [9] and 104% in [10].
In the case of `N#Cc1ccc(-c2ccc(-c3cccs3)o2)cc1F`, the growth was 79.7% in test [1]; 84.5% in [2]; 44.9% in test [3]; 110% in test [4]; 67.2% in test [5]; 87.5% in test [6]. Besides, the growth in test [7] is 84.4%; in [8] it was 81.6%; in [9] it was 80.2%; in test [10] it was 91.9%.
On to `Cc1c(C(=O)Nc2ccccc2F)sc2c(=O)[nH]cnc12`, for which the growth in test [1] was 59%; in test [2], 63.8%; in [3] it was 77.9%; in [4], 96%; in [5], 89.7%; in [6] it was 81.9%. In addition, the growth in test [7] is 92.3%; in [8] it was 78.4%; in test [9] it was 85%; in test [10], 94.3%.
For the compound `NC(=S)N1N=C(c2ccc(Cl)cc2)CC1c1cc2ccccc2[nH]c1=O` (stereo not given), the growth is 104% in [1]; 95.3% in [2]; 106% in test [3]; 101% in test [4]; 107% in test [5]; 87.5% in [6]. Moreover, the growth in [7] was 107%; in test [8], 97.7%; in [9] it was 105%; in test [10], 115%.
In the case of `Cc1c(C(=O)CCl)c(=O)n(-c2ccccc2)n1C`, the growth in [1] was 40%; in test [2] it was 36.2%; in test [3] it was 76.3%; in test [4], 94.5%; in test [5] it was 65.8%; in test [6], 55.5%. For the same compound, the growth in [7] was 87.9%; in test [8], 74.1%; in [9], 62%; in test [10] it was 65%.
Regarding `Cn1c(=O)c2c(nc(N/N=C/c3ccccc3Cl)n2C)n(C)c1=O`, the growth was 105% in test [1]; 93.6% in test [2]; 93.6% in test [3]; 108% in test [4]; 101% in [5]; 99.3% in test [6]. Further, the growth is 109% in test [7], 104% in test [8], 98.2% in test [9] and 122% in test [10].
